In PubChem BioAssay (NCATS) one finds Potency and activity change, negative = inhibition data, which are given here for eleven compounds.

Test [1] concerns Zika virus NS2B-NS3 protease (unlinked complex). Put plainly: Primary screen GU Rhodamine qHTS for Zika virus inhibitors: Unlinked NS2B-NS3 protease assay (AID 1347159). Also: nearly all actives have a fitted effect of over 60% in size. In short, it runs like this: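 Unlinked NS2B/NS3, 25 nM; Rhod110 peptide, 1.5 microM; compounds, up to 114 microM. Reaction run 15 min at RT in 10 mM Tris-HCl pH 8.0, 0.01% Tween 20; kinetic fluorescence change fitted with a 4-parameter Hill model.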
In general terms: In qHTS, concentration-response curves come from the screen itself.

Test [2] concerns Zika virus NS2B-NS3 protease (linked construct). As to the kind of experiment: Primary screen NINDS Rhodamine qHTS for Zika virus inhibitors (AID 1347160). Also: nearly all actives have a fitted effect of over 55% in size. The essentials: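 Single-chain NS2B-NS3 protease, 25 nM, pH 8.0; compounds preincubated 15 min. Activity: Rhodamine110 release from 1.5 microM substrate over 15 min, room temperature, data fitted to 4-parameter Hill.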

Each structure is given as a SMILES string. Results filed as inconclusive are left out. Entries that show only a call come without a potency. A number with no mark means an inactive call. Calls of active or inactive are those of the source. Calls follow the shape of the dose curve; as a rule, active = well fitted inhibition curve with a large enough effect; inconclusive = small, poorly fitted or top-dose-only effect; inactive = no such curve, though single readings can be large or run the other way.

Regarding `CCOc1nc2c(N)ncnc2n1CC`, the Potency result in test [1] and in test [2] was “inactive” each time.

Take `CC1=C2C[C@H]3OC(=O)[C@H](O)[C@@]4(O)[C@@H](C)[C@@H](O)[C@H](O)C([C@@]2(C)[C@H](O)[C@@H](O)C1)[C@@]34C` (some centres not stated): the Potency entry in test [1] and in test [2] was “inactive” each time.

As to `Cc1oc2nc3c(c(NC(=O)CN4CCCC4=O)c2c1C)CCCC3`, the Potency result in test [1] and in test [2] was “inactive” each time.

As for `COc1cc(/C=C/C(=O)OCC2OC(OC3(CO)OC(CO)C(O)C3O)C(O)C(O)C2O)ccc1O` (configuration not stated), the Potency entry in test [1] and in test [2] was “inactive” each time.

`C=C1C(OC(C)=O)CCC2(C)CCC(C(C)(C)O)CC12` (configuration not stated): the Potency result in test [1] and in test [2] was “inactive” throughout.

As for `CC1(CO)CCCC2(C)C1C(OC(=O)c1ccccc1)CC1C(=O)OCC12O` (configuration not stated), the Potency result in test [1] and in test [2] was “inactive” in each case.

With `CC1(C(=O)O)CCCC2(C)C3CCC4CC3(CCC12)CC4C(=O)O` (configuration not stated), the Potency entry in test [1] and in test [2] was “inactive” in each case.

Take `CCOC(=O)C(CCc1ccccc1)NC(C)C(=O)N1Cc2ccccc2CC1C(=O)O` (configuration not stated): the Potency result in test [1] and in test [2] was “inactive” each time.

In the case of `CCCCCOC(=O)Nc1nc(=O)n(C2O[C@H](C)[C@@H](O)[C@H]2O)cc1F` (some centres not stated), the Potency entry in test [1] and in test [2] was “inactive” each time.

Regarding `COc1ccc(/C=C/C(=O)O[C@@H]2[C@@H](O)[C@@H](O)[C@H](O[C@H]3[C@@H]4C=CO[C@@H](O[C@@H]5O[C@H](CO)[C@@H](O)[C@H](O)[C@H]5O)[C@@H]4[C@@]4(CO)O[C@@H]34)O[C@H]2C)cc1`, the Potency entry in test [1] and in test [2] was “inactive” throughout.

With `NC[C@@H]1O[C@@H](O[C@@H]2[C@@H](O[C@@H]3O[C@H](CO)[C@@H](O)[C@H]3O)[C@H](O)[C@@H](N)C[C@H]2N)[C@@H](N)[C@H](O)[C@H]1O`, the activity change, negative = inhibition in test [1] is 6.33% [at 19.1 µM]. Also, the Potency entry in test [2] was “inactive”.
